Assay [1] is described as follows: blockers of polyQ-driven CASP3 activation – cell-based (AID 1583). Conditions: polyglutamine-induced caspase-3 activation, cell assay; stronger effect = higher value;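 tested at 10 µM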.
Assay [2] is described as follows: yeast 75Q aggregation reduction – 75Q-TubU reporter (AID 1593). The note with it: Yeast 75Q polyglutamine aggregation reporter.
Assay [3] is described as follows: restoration of touch response, mutant HTT neurons – whole organism, C. elegans mechanosensory neurons, N-terminal huntingtin (AID 1599). Conditions: C. elegans polyQ-huntingtin mechanosensory neurons, stronger effect = higher value.
The nature of assay [4]: blockers of cytochrome c efflux from mitochondria – biochemical, purified mitochondria (AID 1603).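 Note: mouse liver mitochondria challenged with calcium chloride; signal normalized to the plate average as 100%.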 Conditions: stronger effect = lower value.
Assay [5] can be described thus: polyglutamine aggregate formation blockers (AID 1604). Conditions: polyglutamine-induced protein aggregation inhibition assay; stronger effect = higher value; tested at 2.5 µM.
Assay [6] can be described thus: glutamate transport activators, MN-1 cells, MN-1 cell line (AID 1612).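 Note: tested at 1 µM final; 0% = mean of DMSO vehicle wells on each plate; positive means more glutamate uptake than control and negative means less.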 Conditions: MN-1 motor neuron cells, stronger effect = higher value.
The nature of assay [7]: GFP-Q80 aggregate reduction, neuronal-like cells, cell-based, NGF-treated PC12, GFPQ80 (AID 1614).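 Note: lower means fewer inclusions and 0 means no inclusions at all.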 Conditions: PC12 NGF-treated GFP-polyQ80 inclusion reduction.
Assay [8] in a line: 75Q-TubH aggregate inhibition, S. cerevisiae, yeast (AID 1616). Conditions: S. cerevisiae 75Q-TubH polyglutamine aggregation suppression; stronger effect = higher value.
The target of assay [9] is 6-phosphogluconate dehydrogenase, decarboxylating (Homo sapiens) (UniProt P52209). Description: inhibition of human phosphogluconate dehydrogenase – biochemical, recombinant enzyme, NADPH absorbance, primary screen (AID 1159550;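 active = at least 20% inhibition of 6-phosphogluconate dehydrogenase activity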). Conditions: recombinant 6PGD, NADPH absorbance 341 nm; at 10 µM; stronger effect = higher value.
Assay [10] can be described thus: EMT-state selective cytotoxicity in co-culture – imaging, PC-3E GFP, TEM4-18 mCherry, primary screen (AID 1345086;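 active = compounds killing one labelled cell type while sparing the other, by normalised counts and ratio limits, not self-fluorescent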;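 for all read-outs here: cells exposed to compound for 72 h before imaging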;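 for red/green cell ratio (normalised): normalised mesenchymal count divided by normalised epithelial count so high means epithelial killing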). Conditions: PC-3E GFP / TEM4-18 mCherry co-culture, imaging cell counts, at 1 µM; for red/green cell ratio (normalised): actives lie on both sides, counts scaled to control wells, 1 = unselective.
A short description of assay [11]: viability loss with induced miR-34 in A549 – imaging, A549 dox-inducible miR-34, nuclei and caspase counts, primary screen (AID 1347080). Conditions: A549 miR-34 inducible, Hoechst nuclei count, 48 h.
Assay [12] in a line: MELAS cybrid and Rieske KO viability enhancers – cell-based, MELAS cybrids, Rieske KO mouse fibroblasts, CellTiter-Glo, primary screen (AID 1508586;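 active = mean z-score across replicates of 1.96 or higher in either the MELAS or the Rieske mutant cell line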;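 note: z relative to plate mean and SD of compound and empty wells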). Conditions: low glucose.
In assay [13] the target is NAD(+) hydrolase SARM1 (Homo sapiens) (UniProt Q6SZW1). Description: blocking NAD cleavage by SARM1 SAM-TIR – cell lysate, NAD-Glo luminescence (AID 1508614;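 active = compound whose remaining NAD level is above about 45 nM, limit read from the data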;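 note: higher remaining NAD means stronger inhibition of SARM1 NADase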). Conditions: SAM-TIR HEK293T lysate NADase, at 1 µM, stronger effect = higher value.
For assay [14], the target named is Mitogen-activated protein kinase 7 (Homo sapiens) (UniProt Q13164). Description: Gal4-ERK5 driven luciferase induction – cell-based, HTS, primary screen (AID 1508626;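 active = luciferase signal above three times the same-plate solvent-only control wells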;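 note: luciferase driven by Gal4-ERK5 fusion binding five Gal4 sites before minimal TATA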). Conditions: HeLa Gal4-ERK5 transactivation, 18 h, at 5 µM, stronger effect = higher value.
Assay [15] is described as follows: compounds altering viability of human ES cells (AID 493140; call rule not given here;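 note: cells exposed to compounds for four days before counting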). Conditions: human embryonic stem cell survival screen; stronger effect = higher value.
Assay [16] in a line: P. berghei load reduction in hepatocytes – cell-based, HepG2, luciferase luminescence, HepG2 viability, primary screen (AID 624349; in the data active = parasite load remaining mostly below about 12%, no sharp cut-off; inactive = mostly above about 10%;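 note: 100% = mean of DMSO negative control wells on the same plate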). The note with it: P. berghei liver stage in HepG2, luciferase luminescence, concentration not given here; parasite load remaining: stronger effect = lower value; viability: measured here: HepG2 viability without parasites.
A short description of assay [17]: compounds altering circadian rhythm period length – cell-based, LOPAC library, luminescence reporter (AID 2774; call rule not given here;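 note: values are relative to mean of DMSO wells on each plate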). Conditions: circadian reporter cells, at 7 µM, actives lie on both sides.
A short description of assay [18]: blockers of cellular phospholipid synthesis – cell-based, LOPAC library, screen 4, primary screen (AID 1347384; call rule not given here). Conditions: animal cells, phospholipid biosynthesis inhibition screen; at 10 µM.
The nature of assay [19]: galactose survival enhancers in mitochondrial complex I cybrids – cell-based, galactose medium, ATP luminescence, primary screen (AID 1645843;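 active = z-score of at least 1.8 in each of two replicates, scored against plate mean and spread of sample wells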;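 note: positive z means more ATP and so rescue of galactose-driven cybrid death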). Conditions: complex I mutant cybrid cells, 72 h, stronger effect = higher value.
[20] abbreviates: measured here: epithelial PC-3E GFP cell survival.
[21] abbreviates: measured here: mesenchymal TEM4-18 mCherry cell survival.
The mark [22] stands for this setting: stronger effect = lower value, cell number ratio, induced over uninduced.
The mark [23] stands for this setting: measured here: relative caspase fold change +Dox/-Dox.
[24] abbreviates: measured here: total cells with miR-34 induction, stronger effect = lower value.
Setting [25] is: measured here: total cells without miR-34 induction.
[26] abbreviates: MELAS cybrid survival, CellTiter-Glo 48 h, stronger effect = higher value.
The mark [27] stands for this setting: Rieske KO mouse fibroblast survival, CellTiter-Glo 72 h.

Where “and” joins values, the source holds several entries; their conditions need not be identical. Identical values can stand only once. For part of these data: Entries with a potency or affinity are not part of this list. Calls of active or inactive are those of the source.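 Rule for the calls, unless noted: active = compounds whose cell count with miR-34 switched on is under 0.7 times the count with it off; inactive = the rest.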

Chain of NAD(+) hydrolase SARM1 (Homo sapiens) (Q6SZW1 whole entry, looked up, the tested form may be a part): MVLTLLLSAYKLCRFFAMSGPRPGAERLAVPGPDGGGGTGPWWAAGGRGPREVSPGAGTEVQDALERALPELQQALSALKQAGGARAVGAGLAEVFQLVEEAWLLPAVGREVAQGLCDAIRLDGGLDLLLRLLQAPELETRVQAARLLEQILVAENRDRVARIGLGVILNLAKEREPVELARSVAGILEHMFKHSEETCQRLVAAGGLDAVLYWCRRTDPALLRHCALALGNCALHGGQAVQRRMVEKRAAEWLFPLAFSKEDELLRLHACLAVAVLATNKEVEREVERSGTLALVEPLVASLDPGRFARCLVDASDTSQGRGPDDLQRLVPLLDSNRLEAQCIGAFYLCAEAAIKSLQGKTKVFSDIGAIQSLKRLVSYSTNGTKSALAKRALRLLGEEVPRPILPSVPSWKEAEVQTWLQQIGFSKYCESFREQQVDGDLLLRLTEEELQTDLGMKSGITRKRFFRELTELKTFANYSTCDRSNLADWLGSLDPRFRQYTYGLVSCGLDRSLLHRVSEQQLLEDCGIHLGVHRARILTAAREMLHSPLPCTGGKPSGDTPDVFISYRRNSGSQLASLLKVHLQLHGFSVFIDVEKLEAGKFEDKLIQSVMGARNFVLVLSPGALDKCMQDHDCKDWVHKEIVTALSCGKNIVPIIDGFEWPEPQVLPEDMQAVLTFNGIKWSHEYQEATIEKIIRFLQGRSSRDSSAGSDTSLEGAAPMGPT
Chain of Mitogen-activated protein kinase 7 (Homo sapiens) (Q13164 whole entry, looked up, the tested form may be a part): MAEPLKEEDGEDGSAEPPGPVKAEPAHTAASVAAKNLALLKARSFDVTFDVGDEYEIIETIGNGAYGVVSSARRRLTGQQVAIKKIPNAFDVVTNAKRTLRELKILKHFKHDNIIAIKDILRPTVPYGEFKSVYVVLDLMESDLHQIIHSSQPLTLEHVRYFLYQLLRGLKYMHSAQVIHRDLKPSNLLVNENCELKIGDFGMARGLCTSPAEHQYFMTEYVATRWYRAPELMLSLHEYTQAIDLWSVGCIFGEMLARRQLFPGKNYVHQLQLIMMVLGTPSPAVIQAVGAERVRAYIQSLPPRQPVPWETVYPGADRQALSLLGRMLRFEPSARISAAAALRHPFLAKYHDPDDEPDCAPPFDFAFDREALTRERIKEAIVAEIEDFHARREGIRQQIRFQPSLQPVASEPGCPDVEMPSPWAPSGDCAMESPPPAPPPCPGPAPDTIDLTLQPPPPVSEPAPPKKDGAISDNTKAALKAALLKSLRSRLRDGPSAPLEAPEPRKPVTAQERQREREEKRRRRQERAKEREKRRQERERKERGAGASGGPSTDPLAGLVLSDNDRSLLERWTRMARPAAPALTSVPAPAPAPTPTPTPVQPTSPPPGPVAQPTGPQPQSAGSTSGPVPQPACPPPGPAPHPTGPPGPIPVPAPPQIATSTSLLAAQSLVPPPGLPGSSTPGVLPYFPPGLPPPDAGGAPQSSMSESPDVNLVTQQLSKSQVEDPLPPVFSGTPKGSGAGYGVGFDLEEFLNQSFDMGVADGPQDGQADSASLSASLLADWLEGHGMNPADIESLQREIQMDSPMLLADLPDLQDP
Chain of 6-phosphogluconate dehydrogenase, decarboxylating (Homo sapiens) (P52209 whole entry, looked up): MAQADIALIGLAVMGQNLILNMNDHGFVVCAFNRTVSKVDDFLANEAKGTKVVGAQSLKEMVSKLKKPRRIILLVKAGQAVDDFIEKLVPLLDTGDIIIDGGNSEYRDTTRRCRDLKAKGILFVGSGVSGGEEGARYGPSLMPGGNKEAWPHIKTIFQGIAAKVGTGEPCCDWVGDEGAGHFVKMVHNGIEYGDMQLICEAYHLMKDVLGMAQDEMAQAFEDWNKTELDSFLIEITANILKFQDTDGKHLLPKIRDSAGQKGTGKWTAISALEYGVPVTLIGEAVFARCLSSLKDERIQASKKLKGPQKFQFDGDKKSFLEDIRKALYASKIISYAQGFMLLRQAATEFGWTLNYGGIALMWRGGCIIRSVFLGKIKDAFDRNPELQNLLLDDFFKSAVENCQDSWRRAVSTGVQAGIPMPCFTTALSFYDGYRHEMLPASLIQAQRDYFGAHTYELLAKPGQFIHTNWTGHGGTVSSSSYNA

On to `COc1c2ccoc2cc2oc(=O)ccc12`, for which the values for the inhibition in assay [1] and in assay [9] were -19.8% and -3.29% (inactive), respectively. For the same molecule, in [2], the score came to 1.02. In [3], this molecule had a rescue above control of 6.75. For the same molecule, the cytochrome c release ratio in [4] was determined as 1.07. This molecule returned an inhibition of aggregation in assay [5] of 80.3%. Further, the glutamate uptake change in assay [6] was -26.6%. For the same molecule, the inclusion score in assay [7] turned out to be 2. In [8], this molecule displayed an aggregation suppression score of 0.569. For the same molecule, in [10], the red/green cell ratio (normalised) was 0.94 (inactive). Moreover, the normalised cell number in [10] (setting [20]) came out at 1.1; in assay [10] (setting [21]) it was 1.03. Besides, the fold change was 0.859 (inactive) in assay [11] (setting [22]) and 0.824 in [11] (setting [23]). Further, the cell count turned out to be 8190 in [11] (setting [24]) and 9530 in [11] (setting [25]). Further, the z-score was -0.332 (inactive) in assay [12] (setting [26]) and -0.177 in [12] (setting [27]). Besides, the remaining NAD in assay [13] was 10 nM (inactive). Besides, the luciferase signal in assay [14] is 28 AU (inactive).

Consider `CC1(C)S[C@@H]2[C@H](NC(=O)Cc3ccccc3)C(=O)N2[C@H]1C(=O)O`, for which the inhibition – broadly, the change of the read-out against control, counted positive when it falls – is 18.9% in assay [1] and 1.35% (inactive) in [9]. In [2], this molecule displayed a score of 1.32. Besides, the rescue above control in assay [3] was -0.92. Further, in assay [4], the cytochrome c release ratio stood at 0.98. Further, in [5], the inhibition of aggregation stood at 16.8%. For the same molecule, the glutamate uptake change in assay [6] was 6.9%. For the same molecule, the inclusion score in assay [7] is 2. The molecule further returned an aggregation suppression score in assay [8] of 1.3. For the same molecule, the survival in [15] is 5.08 (inactive). The parasite load remaining in assay [16] is 73.8% (inactive) and 85.4% (inactive) and 69.6% (inactive). In addition, in assay [16], the viability (commonly a read-out of living cells in per cent, often relative to untreated cells) is 70.9% and 69.6% and 97.7%. The red/green cell ratio (normalised) in assay [10] was 1.11 (inactive). Besides, the normalised cell number in [10] (setting [20]) was 0.85; in [10] (setting [21]), 0.94. For the same molecule, the fold change in assay [11] (setting [22]) was 0.959 (inactive) and 0.873 (inactive); in assay [11] (setting [23]), 0.53 and 0.733. Further, the cell count in [11] (setting [24]) is 9610 and 11500; in [11] (setting [25]), 10000 and 13200. Also, the figures for the z-score in [12] (setting [26]) and in [12] (setting [27]) were -1.02 (inactive) and -0.0384, respectively. For the same molecule, the remaining NAD in assay [13] is 10 nM (inactive). Besides, the luciferase signal in assay [14] was 108 AU (inactive).

As to `NC(N)=NCCCCN=C(N)N`, the inhibition in [1] is 0.26%; in assay [9] it was -2.55% (inactive). In addition, the score in [2] was found to be 1.07. For the same molecule, the rescue above control in assay [3] is -1.01. The cytochrome c release ratio in [4] stood at 1.43. Besides, in [5], the inhibition of aggregation was 83.3%. Moreover, the glutamate uptake change in assay [6] is 11.5%. This molecule also had an inclusion score in assay [7] of 2. This molecule displayed an aggregation suppression score in assay [8] of 1.37. For the same molecule, in assay [17], the period change is 0.195 h (inactive). The survival in assay [15] was 5.58 (inactive). Besides, in assay [16], the parasite load remaining was 111% (inactive). Further, the viability in assay [16] is 108%. For the same molecule, the red/green cell ratio (normalised) in assay [10] is 0.92 (inactive). The normalised cell number in assay [10] (setting [20]) was 1.06; in assay [10] (setting [21]), 0.97. The fold change in assay [11] (setting [22]) was 0.968 (inactive) and 0.866 (inactive); in [11] (setting [23]), 0.983 and 0.933. Further, the cell count was 9930 and 7710 in assay [11] (setting [24]); 10300 and 8910 in assay [11] (setting [25]). Besides, the molecule was called inactive in assay [18]. In addition, the luciferase signal in [14] is 52 AU (inactive). Further, the z-score in [19] was 0.645 (inactive).

In the case of `O=C1OC(=O)C2C3CCC(O3)C12` (stereo not given), the period change in [17] was -0.06 h (inactive). In [9], the inhibition is 14.8% (inactive). In assay [10], the red/green cell ratio (normalised) was 0.77 (inactive). Besides, the normalised cell number amounted to 1.38 in [10] (setting [20]) and 1.06 in assay [10] (setting [21]). Moreover, the figures for the fold change in [11] (setting [22]) and in assay [11] (setting [23]) were 1.08 (inactive) and 0.974, respectively. For the same molecule, the cell count stood at 8750 in [11] (setting [24]) and 8080 in assay [11] (setting [25]). Also, the molecule was classed as inactive in assay [18]. In assay [14], the luciferase signal is 52 AU (inactive). In assay [19], the z-score was -0.385 (inactive).

As for `CC(C)(C)NC[C@H](O)c1ccc(O)c(CO)c1`, the inhibition in assay [9] is -0.348% (inactive). The red/green cell ratio (normalised) in assay [10] was 0.77 (inactive). Moreover, the results for the normalised cell number in assay [10] (setting [20]) and in [10] (setting [21]) were 1.2 and 0.92, respectively. The figures for the fold change in [11] (setting [22]) and in assay [11] (setting [23]) were 0.873 (inactive) and 1.01, respectively. The cell count in [11] (setting [24]) was 7950; in assay [11] (setting [25]), 9100. Also, the z-score in assay [12] (setting [26]) was 0.715 (inactive); in assay [12] (setting [27]) it was -0.611. Moreover, the remaining NAD in [13] was 10 nM (inactive). Also, the luciferase signal in [14] is 112 AU (inactive).

These data come from PubChem BioAssay.
